Compounds without any hit were thinned out: in the full panel of roughly 83,000, 20% have a hit.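 Assay: single dose, 48 h. Readout: percent growth (0 = no net growth; negative = cell death). Active: <10.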 Active and inactive are the calls of the source.
How the values were obtained:
Experiment in all cases: NCI-60 one-dose screen, 48 h (100 = growth as untreated, 0 = no growth, -100 = all killed)
[1] = tested on: SR leukemia; settings: 10 µM unless noted
[2] = tested on: RPMI-8226 leukemia; settings: 10 µM unless noted
[3] = tested on: OVCAR-8 ovarian; settings: 10 µM unless noted
[4] = tested on: OVCAR-5 ovarian; settings: 10 µM unless noted
[5] = tested on: OVCAR-4 ovarian; settings: 10 µM
[6] = tested on: IGROV1 ovarian; settings: 10 µM unless noted
[7] = tested on: OVCAR-3 ovarian; settings: 10 µM unless noted
[8] = tested on: HS 578T breast; settings: 10 µM unless noted
[9] = tested on: NCI/ADR-RES ovarian; settings: 10 µM unless noted
[10] = tested on: T-47D breast; settings: 10 µM unless noted
[11] = tested on: BT-549 breast; settings: 10 µM unless noted
[12] = tested on: MDA-MB-435 melanoma; settings: 10 µM unless noted
[13] = tested on: SW-620 colon; settings: 10 µM unless noted
[14] = tested on: MCF7 breast; settings: 10 µM unless noted
[15] = tested on: HCT-116 colon; settings: 10 µM unless noted
[16] = tested on: HCC-2998 colon; settings: 10 µM unless noted
[17] = tested on: KM12 colon; settings: 10 µM unless noted
[18] = tested on: SK-OV-3 ovarian; settings: 10 µM unless noted

Measured: growth

CCc1ccc(NC(=O)N[C@@H](Cc2cc(F)cc(F)c2)C(=O)N[C@@H]2C(=O)N3C[C@H](O)C[C@H]3C(=O)N3CCOC[C@H]3C(=O)N[C@@H](C)C(=O)N3C[C@H](C)C[C@H]3C(=O)O[C@H]2C)cc1
inactive: [1] 48.3% | [2] 17.2% | [3] 62.3% | [4] 46.3% | [5] 12.8% | [6] 49.4% | [7] 16.8% | [8] 41.2% | [9] 107% | [10] 18.2% | [11] 11.3% | [12] 21.5% | [13] 48.5% | [14] 24.1% | [15] 13.7% | [16] 32.1% | [17] 42.7%

CCCC(NC(=O)OCc1ccccc1)C(=O)O (stereo not given)
inactive: [1] 121% | [2] 68.7% | [3] 93.5% | [4] 94.8% | [5] 106% | [18] 119% | [10] 99.6% | [12] 109% | [13] 97.9% | [14] 96% | [15] 98.1% | [17] 109%

Cc1cccc([N+](=O)[O-])c1I
inactive: [1] 128% | [2] 99.6% | [3] 98.2% | [4] 98.9% | [5] 110% | [18] 115% | [7] 118% | [9] 109% | [10] 104% | [11] 110% | [12] 103% | [13] 108% | [14] 114% | [15] 112% | [16] 101% | [17] 112%

Cc1cc(NN=C(c2ccc(O)cc2)c2ccc(O)cc2)c([N+](=O)[O-])cc1[N+](=O)[O-]
inactive: [1] 84.9% | [2] 123% | [4] 90.1% | [5] 52.6% | [18] 73.5% | [7] 63.3% | [9] 26.3% | [10] 33.1% | [11] 90.8% | [12] 47.5% | [13] 71.4% | [14] 32% | [15] 28.6% | [16] 61.9% | [17] 37.7%
active: [3] 0.819%

CN(C)c1ccc(-c2ccc(-c3ccc(C(=N)N)cc3)s2)cc1
inactive: [3] 57.6% | [8] 104% | [9] 46.3% | [11] 96.2%
active: [1] 5.33% | [2] -40% | [4] -55.2% | [5] 8.97% | [6] -63.5% | [7] -85.3% | [10] -50.8% | [12] -77.6% | [13] -54.9% | [14] -55.3% | [15] -45.3% | [16] -74.2% | [17] -73%

COc1ccc(C(=O)c2nccc3cc(OC)c(OC)cc23)cc1OC
inactive: [1] 102% | [2] 133% | [3] 94.3% | [4] 86.5% | [5] 108% | [18] 108% | [7] 87.2% | [8] 98% | [10] 79.4% | [12] 119% | [13] 96% | [14] 93.2% | [15] 92.9% | [17] 104%

Cc1ccc(S(=O)(=O)Nc2ccccc2)cc1N
inactive: [1] 92.2% | [2] 123% | [3] 95.4% | [4] 91.3% | [5] 111% | [18] 104% | [7] 95.6% | [9] 91% | [10] 101% | [11] 49.5% | [12] 92.6% | [13] 99.7% | [14] 91.8% | [17] 107%

COc1cc2c(c(OC)c1OC)-c1ccc(NNC(N)=S)c(=O)cc1[C@@H](NC(C)=O)CC2
active: [2] -11.9% | [3] 6.26% | [18] 7.84% | [7] -56.8% | [11] -5.6% | [12] -12.2% | [15] 2.28% | [17] -35.6%
inactive: [1] 13.2% | [4] 31.5% | [5] 23.1% | [9] 87.4% | [10] 70.7% | [13] 24.9% | [14] 10.1% | [16] 11.4%

Cc1ccc(C2=C/C(=C/c3ccc(Br)cc3)C(=O)N2CCc2ccc(S(N)(=O)=O)cc2)cc1
inactive: [1] 87.2% | [2] 96.1% | [3] 95.7% | [4] 97.2% | [5] 91.5% | [6] 85.5% | [7] 104% | [8] 93.4% | [9] 89.1% | [10] 75.9% | [11] 98.1% | [12] 101% | [13] 103% | [14] 88.5% | [15] 95.2% | [16] 105% | [17] 100%

O=C(NNc1ccc(-c2ccccc2)nn1)c1ccccc1
inactive: [1] 103% | [2] 102% | [3] 99.5% | [4] 100% | [5] 96% | [6] 99.3% | [7] 108% | [8] 103% | [9] 102% | [10] 98.8% | [11] 94.6% | [12] 101% | [13] 103% | [14] 92% | [15] 91.3% | [16] 106% | [17] 102%

COc1ccc(-c2cc(-c3ccccc3)nc(NCCNc3ccnc4cc(Cl)ccc34)n2)cc1
active: [1] -7.13% | [2] -34.4% | [3] -60.2% | [4] -96.6% | [5] -48.8% | [6] -74.1% | [7] -82.6% | [8] -53.9% | [9] -71.9% | [10] -64.6% | [11] -69.4% | [12] -68.8% | [13] -68.2% | [14] -75.7% | [15] -74.1% | [16] -81.1% | [17] -72.7%

Cc1c(Cn2cc(COc3ccc(Br)cc3)nn2)c(C)c(Cn2cc(COc3ccc(Br)cc3)nn2)c(C)c1Cn1cc(COc2ccc(Br)cc2)nn1
inactive: [1] 63.2% | [2] 97.9% | [3] 95.1% | [4] 96.8% | [5] 87.3% | [6] 90.7% | [7] 88.7% | [8] 96.8% | [9] 101% | [10] 70.2% | [11] 97.1% | [12] 98.7% | [13] 85% | [14] 90% | [15] 92.3% | [16] 114% | [17] 99.8%

COc1ccc(C2=C(c3cn(C)c4ccccc34)C(=O)OC2)cc1OC
inactive: [1] 29.1% | [2] 40% | [3] 47.8% | [4] 64.9% | [5] 39.8% | [6] 43.4% | [8] 22.5% | [9] 22.7% | [10] 23.8% | [11] 45.9% | [13] 19.7% | [14] 18.8% | [15] 29.3% | [16] 65.9% | [17] 26.4%
active: [7] -8.6% | [12] -8.21%

Cc1ccc(-c2cc(-c3ccc(C)cc3)nc(NCCNc3ccnc4cc(Cl)ccc34)n2)cc1
active: [1] 2.87% | [2] -22% | [3] -53.4% | [4] -34.9% | [5] -31.4% | [6] -66.2% | [7] -80.3% | [8] -46.7% | [9] -63.1% | [10] -69.2% | [12] -76.4% | [13] -64.9% | [14] -77.3% | [15] -84.5% | [16] -80.2% | [17] -73%
inactive: [11] 57.7%

Cc1cc(N2CCCCCC2)nc(N2CCN(CC(=O)Nc3ccc4c(ccn4Cc4ccccc4)c3)CC2)n1
inactive: [1] 23.4% | [2] 43.9% | [3] 32.5% | [4] 74.4% | [5] 46.1% | [6] 49.9% | [7] 55.4% | [8] 47.2% | [9] 37.6% | [10] 20.2% | [11] 59% | [12] 67.7% | [13] 63.2% | [14] 24.1% | [15] 32% | [16] 91.7% | [17] 35%

CC(C)CSc1ncnc2nc[nH]c12
inactive: [1] 119% | [2] 71.4% | [3] 104% | [4] 86.6% | [5] 100% | [6] 67.1% | [7] 103% | [8] 116% | [9] 100% | [10] 85.7% | [11] 104% | [12] 104% | [13] 104% | [14] 97.1% | [15] 109% | [16] 101% | [17] 106%

Cc1ccc(-c2cn(C/C=C3\C=CN(S(=O)(=O)c4ccccc4)CC3)nn2)cc1
inactive: [1] 108% | [2] 102% | [3] 100% | [4] 120% | [5] 74.2% | [6] 104% | [7] 108% | [8] 97.2% | [9] 99.6% | [10] 78.3% | [11] 96.1% | [12] 101% | [13] 102% | [14] 90.3% | [15] 98% | [16] 109% | [17] 101%

— PubChem BioAssay (NCI)
